# Only some compounds are listed: those with a hit (about 1.5% of all), similar ones and a draw of the others.
# PV pol inh: poliovirus RdRp elongation inhibitors, primary screen, biochemical, fluorescence polarization, total intensity. Genome polyprotein (Poliovirus type 1 (strain Mahoney)), P03300. 150,000 compounds, 0.66% hits. poliovirus polymerase elongation; stronger effect = lower value. % elongation, % (compound at 16.7 µg/mL); in the data active means % elongation below about 90%
# Mtb MbtI inh: MbtI salicylate synthase inhibitors, primary screen, biochemical, fluorescence intensity; P9WFX0; 100,000 compounds, 0.89% hits; inhibition, % (no concentration beside the values); purified MbtI enzyme, fluorescence intensity read-out; in the data active means inhibition mostly above about 56%, no sharp cut-off; inactive means mostly below about 77%
# MenB inh: M. tuberculosis MenB inhibitors, primary screen, biochemical, absorbance; 100,000 compounds, 0.43% hits; MenB enzyme assay, absorbance read-out; inhibition, % (concentration not given with the values); in the data active means inhibition above about 21%, passing the limit was not always enough
# Target sequence (P9WNP5 whole entry, looked up): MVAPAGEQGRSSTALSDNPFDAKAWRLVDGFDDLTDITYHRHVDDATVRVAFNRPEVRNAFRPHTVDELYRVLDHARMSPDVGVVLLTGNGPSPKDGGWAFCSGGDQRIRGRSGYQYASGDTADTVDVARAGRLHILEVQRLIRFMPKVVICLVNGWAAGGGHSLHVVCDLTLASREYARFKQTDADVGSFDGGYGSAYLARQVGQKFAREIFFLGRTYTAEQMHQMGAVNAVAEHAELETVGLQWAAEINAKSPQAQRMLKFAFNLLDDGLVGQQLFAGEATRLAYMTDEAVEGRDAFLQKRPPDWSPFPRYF
# AID504770: growth inhibition of E. coli YBA685, primary screen, V. cholerae RctB inhibitors | 130,000 compounds, 0.27% hits | z-score (test concentration not listed) | E. coli YBA685 rctB-dependent plasmid, OD600 growth, 3 h; stronger effect = lower value; in the data active means z-score below about -2, passing the limit was not always enough
# A number is an active result; n = inactive; x = no result shown.
SMILES,PV pol inh,Mtb MbtI inh,MenB inh,AID504770
Cc1nc2sccn2c1-c1csc(Nc2cccc(Cl)c2C)n1,n,70,n,n
C/C=C/C(=O)Nc1ccc(Cl)c(Cl)c1,n,n,n,n
c1ccc(CN2CCN(Cc3ccc4c(c3)OCCO4)CC2)cc1,n,n,n,n
O=C1CC(NC(=O)c2ccc(Cl)cc2)C(=O)N1 (configuration not stated),n,79,x,n
CC1CN(C)CC(C)C1(O)c1ccccc1 (configuration not stated),n,x,n,n
CCCCn1c(N)c(N(CCOC)C(=O)CN2CCCCCC2)c(=O)[nH]c1=O,n,n,n,n
CC1CCN(C(=O)COc2ccccc2C#N)CC1,n,n,n,n
Cc1ccc(-n2nc(C(=O)NC(C)CCc3ccccc3)c3c4ccccc4n(C)c3c2=O)cc1 (configuration not stated),n,n,n,-2.8
O=C(Nc1noc2c1COc1ccccc1-2)N1CCC(Cc2ccccc2)CC1,n,n,n,n
Cc1ccsc1C=Nc1ccc(OC(F)(F)F)cc1,n,n,x,n
CC1(C)CC(=O)c2cc(OCC(=O)NC3CCCC3)ccc2O1,n,n,n,n
COC(=O)C(C#N)=C(SC)SC,n,82.8,n,n
Cc1ccc(C)c(NC(=O)CN(C)C(=O)COc2ccccc2C#N)c1,n,n,n,-3.5
CC(=O)OCCNc1nc(-c2ccccc2)nc2ccccc12,x,x,x,n
CCNc1nc(C)nc2sc(CC)cc12,n,x,31.7,n
CCOCC(O)CN (configuration not stated),n,n,n,n
COc1ccccc1NC(=O)Cc1ccccc1,n,n,n,n
CN(C(=O)CSc1ccc2c(c1)OCCO2)C1CCS(=O)(=O)C1 (configuration not stated),n,n,n,n
CCOC(=O)c1ncoc1-c1ccc(C(F)(F)F)cc1,x,x,x,n
COc1cccc(CNc2nn[nH]n2)c1OCc1ccc(Cl)cc1,n,n,n,n
Cc1cc(C)c2cccnc2c1O,n,n,n,-2.4
Cc1cc(C)c(C(=O)O)c(=S)[nH]1,n,89.4,n,-2.45
CCOC(=O)c1c(NC(=O)c2ccc(S(=O)(=O)N(CCOC)CCOC)cc2)sc2c1CC(C)(C)NC2(C)C,83,x,x,x
CSc1ccc(C2CC(=O)N3CN(C)CSC3=C2C#N)cc1 (configuration not stated),n,92.3,n,n
N#Cc1ccc(CSc2nc3ccccc3c(=O)[nH]2)cc1,n,53.4,n,n
SMILES,PV pol inh,Mtb MbtI inh,MenB inh,AID504770
Cc1sc2nc(-c3ccccc3O)[nH]c(=O)c2c1C,75,x,n,n
N#CSC(C#N)Cc1ccccc1 (configuration not stated),n,82.9,n,-6.45
Nc1c(C(=O)c2ccccc2)sc2nc3c(cc12)C(=O)CCC3,x,x,x,n
CCOC(=O)c1[nH]c(C)c(C(=O)OCc2nc3ccc(Cl)cc3n2CCO)c1C,n,n,n,n
CC(C)C/C(O)=C/c1nc2cc(Cl)ccc2oc1=O,n,n,85,n
O=C(NCc1ccco1)C(=S)NCc1ccccc1,n,68.4,n,n
O=C(CSc1ccccc1)N1c2ccccc2Sc2ccccc21,83,n,n,n
COc1ccc(N2CCN(S(C)(=O)=O)CC2)cc1,n,n,40,n
COc1ccc(C(=O)Nc2nccs2)cc1OC,n,n,n,n
O=C(O)C1=C(C(=O)NCc2ccc3c(c2)OCO3)CCCC1,x,x,x,n
Cc1nc2c(-c3ccccc3)c(C)nn2c(C)c1CC(=O)NCCCN1CCCC1=O,n,n,n,n
c1ccc(OCc2nn3c(-c4ccccc4)nnc3s2)cc1,n,86,n,n
O=C1CC(n2nnnc2-c2ccccc2)C2COC1O2 (configuration not stated),n,x,n,n
N#Cc1c(N(C(=O)/C=C/c2ccco2)C(=O)/C=C/c2ccco2)oc(-c2ccco2)c1-c1ccco1,89,n,n,n
O=C(NC1(O)C(=O)c2ccccc2C1=O)c1ccccc1,67,n,n,n
O=C(CSc1nnc(-c2ccco2)o1)NCCCN1CCCC1=O,n,n,n,n
O=c1[nH]c(-c2ccc(Cl)cc2)nc2sc3c(c12)CCCC3,n,x,n,n
CNC(=O)c1sc(NCc2ccco2)nc1C,77,98,n,n
NC(=S)NN=C1C2CC3CC(C2)CC1C3,82,n,n,n
COc1cccc(CNC(=O)Nc2cn(CC(C)C)c(=O)c3ccccc23)c1,31,x,x,x
CNC(=S)N(Cc1ccc(S(N)(=O)=O)cc1)CC(F)(F)F,n,n,n,n
COc1ccc(NC(=O)CSc2nc(C)c(C)c(=O)[nH]2)cc1OC,n,n,n,n
Cc1ccc(C2=N/C(=C\c3c(C)nn(-c4ccccc4)c3N3CCCC3)C(=O)O2)s1,28.0,n,n,n
CC(C)CNS(=O)(=O)c1ccc2nc(NC(=O)c3ccccn3)sc2c1,n,68,n,n
CCCOc1ccc(-c2cc(C(=O)NO)[nH]n2)cc1C,x,x,x,n
SMILES,PV pol inh,Mtb MbtI inh,MenB inh,AID504770
Cc1ccc(S(=O)(=O)NC(C)C(=O)N2CCN(c3cccc(Cl)c3)CC2)cc1 (configuration not stated),n,n,n,n
c1ccc(-c2nnc3sc(-c4ccc5c(c4)OCO5)nn23)cc1,n,n,n,n
CC1CN(C(=S)NCCc2ccccc2)CC(C)O1 (configuration not stated),n,n,n,n
C#CC(=O)OCC(=O)Nc1ccc(C)c(C)c1,89,66,n,n
CN(C)[C@@H]1C(=O)C(C(N)=O)=C(O)[C@@]2(O)C(=O)C3=C(O)c4c(O)cccc4[C@@](C)(O)[C@H]3[C@H](O)[C@@H]12,n,n,n,-3.9
Cc1nnc(SCc2ccc(C#N)cc2)n1C1CC1,n,n,n,n
CCCN1C(=O)/C(=C/c2ccc(C)o2)NC1=S,n,63,n,n
CC1Cc2ccccc2N1C(=O)COC(=O)/C=C/c1ccc2c(c1)OCO2 (configuration not stated),n,n,n,n
CCOC(=O)c1c(Nc2ccc(C)cc2)n[nH]c1N,n,n,n,n
COCCNC(=O)c1cc(-c2cccnc2)nc2ccc(S(=O)(=O)N3CCCCCC3)cc12,n,n,n,n
Cc1cc(C)c2cc(C(=O)N(Cc3ccccc3)Cc3ccccn3)[nH]c2c1,x,x,x,n
CC1CC(OCC(O)CN)CC(C)(C)C1 (configuration not stated),n,n,n,-2.15
C=C/C=C(\C=C(C)C)N(C(=O)NC1CCCCC1)C1=NCCCS1,n,n,29,n
CC(C)Cn1cc(NC(=O)NCc2ccccc2Cl)c2ccccc2c1=O,41,x,x,x
O=C1C(NS(=O)(=O)c2ccccc2)=C/C(=N\S(=O)(=O)c2ccc(F)cc2)c2ccccc21,78,n,n,n
COC1=CC23CCN(C)C(Cc4ccc(OC)c(O)c42)C3=CC1=O (configuration not stated),n,n,n,n
CN1CCN(C(c2ccccn2)c2c(-c3ccccc3)n(O)c3ccccc23)CC1 (configuration not stated),88,n,n,n
S=c1nc(-c2ccccc2)[nH]n1CN1CCc2ccccc2C1,n,96,n,n
COCCCNC(=O)c1cn(CC(C)C)c(=O)c2c1c1ccccc1n2C,n,x,x,x
O=C1NCC(COc2cccc3ccccc23)O1 (configuration not stated),x,n,x,n
CCN(CC(=O)NCc1ccc(F)cc1)C(=O)c1cn(CC)c2nc(C)ccc2c1=O,n,n,n,n
Cc1ccc(C)c(C(=O)NCC(C)C)c1,n,n,n,n
Cc1ccc(-c2ccnc(-c3ccc(O)cc3)n2)cc1,x,x,x,n
